# High-throughput results deposited in PubChem BioAssay by National Center for Advancing Translational Sciences (NCATS).
# A selection: hits, their analogues and other compounds. The true share with any hit is near 12%.
# HP1b chromo inh: blocks HP1-beta chromodomain binding to methylated histone tails; P83916; Potency, µM (highest dose often 114 µM), for the others: at the top dose activity change, negative = inhibition, most hits filed as inhibitors; AlphaScreen HP1-beta / biotin-H3K9me3 peptide binding; 390,000 compounds, 0.56% hits; note: nearly all actives have a fitted effect of over 70% in size
# Target sequence (P83916 whole entry, looked up): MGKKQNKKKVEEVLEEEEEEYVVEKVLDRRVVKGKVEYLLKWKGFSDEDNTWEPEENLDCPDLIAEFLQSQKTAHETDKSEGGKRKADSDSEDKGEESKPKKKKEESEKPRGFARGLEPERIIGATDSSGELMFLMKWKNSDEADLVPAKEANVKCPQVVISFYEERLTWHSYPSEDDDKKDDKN
#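 AlphaScreen: HP1-beta (50 nM) preformed 30 min with biotin-H3(1-18)K9me3 peptide (50 nM) in PBS pH 7.4, 0.01% Tween-20. Compound added for 30 min at RT, then streptavidin donor/nickel chelate acceptor beads (10 ug/mL) for 30 min.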
# G9a block: inhibitors of human histone lysine methyltransferase G9a. Q96KQ7. G9a H3K9 monomethylation, AlphaScreen, 2 h. Potency, µM (top dose mostly 102 µM), inactives show top-dose activity, negative = inhibition, most hits filed as inhibitors. 350,000 compounds, 8.8% hits; note: % is set by controls: 0 for no effect and ±100 for the full control effect; nearly all actives have a fitted effect of over 75% in size
# Target sequence (Q96KQ7 913-1193 limits assumed): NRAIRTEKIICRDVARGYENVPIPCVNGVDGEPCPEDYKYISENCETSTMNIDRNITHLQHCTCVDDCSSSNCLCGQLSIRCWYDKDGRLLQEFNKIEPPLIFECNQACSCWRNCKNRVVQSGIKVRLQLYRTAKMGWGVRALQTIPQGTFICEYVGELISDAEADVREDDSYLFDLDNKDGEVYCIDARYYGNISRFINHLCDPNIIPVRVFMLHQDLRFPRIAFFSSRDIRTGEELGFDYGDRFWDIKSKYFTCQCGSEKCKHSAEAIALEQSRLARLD
#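 Enzyme 20 nM + cpd, 15 min RT; add b-H3K9 pep 500 nM / SAM 20 uM; 2 h RT; anti-H3K9me1 Ab 0.5 ug/mL + SA donor / anti-rabbit acceptor beads 20 ug/mL each, 10 min; AlphaScreen read.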
# JMJD2A Tudor: blocks the human JMJD2A Tudor domain; O75164; AlphaScreen JMJD2A-Tudor / H3K4me3 peptide binding; Potency, µM (titrated, usually from 114 µM), for the others: at the highest dose activity change, negative = inhibition, usual class: inhibitors; 390,000 compounds, 4.4% hits; AID 504339; note: % is set by controls: 0 for no effect and ±100 for the full control effect; nearly all actives have a fitted effect of over 50% in size
# Sfp inh: inhibitors of Bacillus subtilis Sfp phosphopantetheinyl transferase | 310,000 compounds, 3.5% hits | Biochemical Sfp PPTase activity, qHTS | Q9F4F7 | AID 1490 | Potency, µM, without a hit: largest response in the series, negative = inhibition, hits mostly inhibitors;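 note: the enzyme is Sfp with the accession as filed and its product quenches rhodamine fluorescence; 0% = enzyme reaction without inhibitor and -100% = no enzyme wells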
#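 After 15 min at room temperature with compound, 15 nM Sfp received 5 uM rhodamine-CoA plus 12.5 uM BHQ-2-ybbR (50 mM Hepes pH 7.6, 10 mM MgCl2). Rate came from the fluorescence difference over 30 min, ex 525/em 598 nm.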
# BAZ2B inh: blocks human BAZ2B; Q9UIF8; AlphaScreen BAZ2B-H3K14Ac peptide displacement; Potency, µM (highest dose often 114 µM), inactives show top-dose activity change, negative = inhibition, most hits filed as inhibitors; 360,000 compounds, 4.4% hits; AID 504333; note: % is set by controls: 0 for no effect and ±100 for the full control effect; nearly all actives have a fitted effect of over 60% in size
#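 Protein-peptide AlphaScreen: BAZ2B 50 nM, b-H3K14Ac 50 nM, 1x PBS pH 7.4 + 0.01% Tween-20. Preincubation 30 min RT; cpd 30 min RT (top 110 uM); beads 20 min RT, light-protected.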
# * = called active by the depositor; ? = inconclusive; · = no result shown; ! = a repeat was not active; [ ] = dose if it differs, or a comment. Calls come from the whole dose curve; as a rule, active = well fitted curve in the direction sought with a large enough effect; inconclusive = small, poorly fitted or top-dose-only effect, or another doubt; inactive = no such curve, though single readings can be large; an effect the other way counts as inactive or inconclusive. Potency is the fitted concentration of half-maximal effect.
SMILES,HP1b chromo inh,G9a block,JMJD2A Tudor,Sfp inh,BAZ2B inh
N#Cc1c(NC(=O)c2nc3ncccn3n2)sc2c1CCCCC2,22.2%,-15.1%[59 µM],-12.2%,-22.5%,30.1%
COc1ccc2[nH]c(=O)c(CN(Cc3cccnc3)Cc3nnnn3CC3CCCO3)cc2c1 (stereo not given),19.9%,·,-13.7%,79.4µM*,-10.4%
Cc1ccc(NC2CCCN(C(=O)c3ccccc3N3CCOCC3)C2)cc1C (stereo not given),26.7%,?,-21.1%,15.6%,-32.9%
CCN1CCC2(CC1)C(C#N)=C(N)Oc1c2sc2nc(C)cc(C)c12,29.5%,?,-10.9%,50.1µM*,-24.4%
COc1cc(CC(NC(C)=O)C(=O)NC2CCN(c3c4c(nc5ncnn35)CCC4)CC2)cc(OC)c1 (stereo not given),·,26.1%,·,8.0%,-14.2%
Nc1n[nH]c(N)c1N=Nc1cccc(F)c1,-17.2%,?,?,1.6%,39.8µM*
CCN1CCCC1CNS(=O)(=O)c1cccc(C(F)(F)F)c1 (stereo not given),16.7%,44.7µM*,0.7%,2.9%,1.6%
O=C(CNc1ccc2c(c1)OCO2)N/N=C\c1ccccc1Cl,?,?,?,-33.0%,50.1µM*
COc1ccc(Br)cc1CNC(C)c1ccccc1 (stereo not given),39.6%,-10.4%[59 µM],-25.0%,9.4%,-3.3%
CCc1cc2c(=O)n(Cc3ccco3)c(SCC(=O)NCC3CCCO3)nc2s1 (stereo not given),16.2%,25.4%[59 µM],-19.6%,-9.3%,-0.7%
CCc1ccc(C(=O)c2cn(CC(=O)Nc3ccc(F)c(F)c3)c3cc(OC)c(OC)cc3c2=O)cc1,12.2%,-6.6%[59 µM],-22.8%,·,79.4µM*
Cc1sc(NC(=O)Nc2ccccc2)c(C(N)=O)c1C,?,8.91µM*,-24.8%,20µM*,-29.1%
COC(=O)c1c(NC(=O)CCc2ccc(C)o2)sc(C)c1C,30.0%,?,0.4%,20µM*,-11.2%
CCCCn1cc(S(=O)(=O)c2ccc(CC)cc2)c(=O)c2cc(F)c(N3CCOCC3)cc21,23.7%,1.2%[59 µM],-15.2%,·,-11.8%
CCc1cc(C(c2cccc(OC)c2)N2CCOCC2)c(NC(=O)c2ccccc2)s1 (stereo not given),28.7%,4.7%,-22.6%,4.6%,-31.0%
Cc1ccc(NC(=O)NC2OC(=O)c3ccccc32)cc1 (stereo not given),2.2%,·,-15.4%,·,·
CC1CCCCN1Cc1c(O)ccc2c(=O)c(-c3ccc(Cl)cc3)coc12 (stereo not given),28.9%,9.2%,79.4µM*!,11.7%,-2.5%
Cc1ccc(NC(=O)C(=O)NCC2CCCO2)cc1C (stereo not given),80.3%,·,-7.4%[11.4 µM],-3.5%,-4.1%
CC1(NC(=O)Cc2c(Cl)cccc2Cl)CCS(=O)(=O)C1 (stereo not given),43.5%,2.9%[12.7 µM],1.0%,·,-3.5%
N#Cc1cccc(-c2nc3cnc(N4CCOCC4)nc3n(C[C@H]3CCCO3)c2=O)c1,·,-0.6%[0.501 µM],·,15.3%,·
O=C(COc1ccccc1)Nc1nnc(-c2ccco2)o1,15.2%,?,14.1µM*,-18.2%,17.8µM*
NC(=O)CSc1nnc(-c2cc3ccccc3o2)n1Cc1ccccc1,45.3%,?,1.5%,17.6%,-2.0%
CCCCOC(=O)c1ccc(NC(=S)NC(=O)c2ccco2)cc1,-3.8%,-45.5%,-29.7%,-15.5%,?
Cc1ccc(Cl)cc1N1CCN(C(=O)c2cc(S(=O)(=O)N3CCCCCC3)cn2C)CC1,5.0%[57 µM],-35.8%[59 µM],-35.8%,·,?
CC1CCCC(NC(=O)CN2CCN(S(=O)(=O)c3ccc(Br)s3)CC2)C1C (stereo not given),9.3%,-13.3%,-6.9%,·,6.7%
SMILES,HP1b chromo inh,G9a block,JMJD2A Tudor,Sfp inh,BAZ2B inh
COCC(C)NCc1ccccc1C (stereo not given),?,?,6.31µM*,9.2%,39.8µM*
COc1ccc(NC2CCCN(C(=O)c3cn(C)c4ccccc34)C2)cc1 (stereo not given),-10.9%,17.8µM*,-25.7%,11.0%,?
COc1ccc(C/C(C)=N/NC(=O)c2cccnc2)cc1,10.0%,40.8%[59 µM],31.6µM*,-15.4%,?
CC(C)CN(CCCNC(=O)Cn1ncc2c3ccccc3n(C)c2c1=O)CC(C)C,17.2%,-3.5%[59 µM],-13.4%,·,2.3%
Cn1nnnc1NC(=O)c1ccccc1Cl,37.0%,39.8µM*,?,-15.6%,50.1µM*
Cc1ccc(NC(=O)CNCc2ccccc2Cl)cc1S(=O)(=O)N(C)C,31.6µM*,-12.1%,3.16µM*,?,50.1µM*
CC1N=C2c3ccccc3N=C(SCC(=O)NCCc3ccccc3)N2C1=O (stereo not given),10.3%,?,-28.1%,·,-0.5%
CCCCNC(=O)NS(=O)(=O)c1ccc(C(=O)O)cc1,·,·,·,19.7%,·
COC(=O)c1c(NC(=O)c2cc3ccccc3c(=O)o2)sc2c1CCCC2,39.0%,9.0%[59 µM],2.1%,·,-1.4%
O=C(Nc1ccc(Cl)cc1)c1ccc(CN2CCc3ccccc3C2)cc1,46.9%,31.7%,2.0%,10.5%,-14.0%
C1CSC2(N1)C1CC3CC(C1)CC2C3 (stereo not given),-3.8%,6.31µM*,-32.5%,35.5µM*,-2.1%
CC1Cc2cc(/C=C3/SC(=S)NC3=O)ccc2O1 (stereo not given),-11.2%,?,?,-2.4%,-36.1%
COC(=O)CSc1nc(N2CCOCC2)c2c(c1C#N)CC(C)(C)OC2,35.1%,?,3.5%,4.6%,?
Fc1ccccc1CSc1nc2ccccc2[nH]1,-10.7%,50.1µM*,-7.5%[11.4 µM],4.2%,-4.5%
COc1cc(OC)cc(C(=O)NNC(=S)NC(=O)c2cccnc2)c1,59.2%,28.2µM*,-6.8%,1.2%,16.8%
CC(=O)C1=C(c2ccccc2)NC(=S)NC1c1ccc(O)c(O)c1 (stereo not given),24.2%,8.91µM*,-16.1%,-20.0%,?
COc1ccc(-c2nc(S(=O)(=O)c3ccccc3)c(N3CCC(C)CC3)o2)cc1,15.1%,2.6%[59 µM],-20.3%,·,-5.4%
Cc1ccc(-c2nc3sc(CCNC(=O)c4ccc(Br)o4)c(C)n3n2)cc1,-19.7%,-30.3%[59 µM],-21.4%,·,?
Cc1cn([C@H]2C[C@H](O)[C@@H](CCC(=O)NCCN3CCCCC3)O2)c(=O)[nH]c1=O,39.1%,·,-3.6%,·,·
CSCCOC(=O)c1[nH]c2c(c1C)C(=O)CC(c1ccco1)C2 (stereo not given),?,22.4µM*,35.5µM*,44.7µM*,44.7µM*
CCc1cc2c(=O)n(Cc3ccco3)c(SCc3c(C)noc3C)nc2s1,28.9%,?,-22.1%,-86.8%,1.5%
CCOc1ccc(OCC)c(S(=O)(=O)NCc2ccccn2)c1,9.0%,-24.9%[59 µM],89.1µM*,-22.0%,-6.1%
Oc1c(C(c2ccccn2)N2CCCCC2)cc(Cl)c2cccnc12 (stereo not given),?,7.08µM*,22.4µM*,4.8%,7.94µM*
